Compounds with a hit are over-represented: about 10% of the library has one in this group of screens.
NIH3T3 tox – kills NIH 3T3 cells; NIH 3T3 viability, CellTiter-Glo ATP luminescence, 48-72 h; Potency, µM (doses to about 96.7 µM), for inactives: top-dose activity change, negative = cytotoxicity, most hits filed as inhibitors; hit rate 4.3% among 94,000; further: on the % scale 0 is the no-effect control and ±100 the full control effect; nearly all actives have a fitted effect of over 55% in size
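Luminescent ATP readout (CellTiter-Glo, 10 min RT) after 48 or 72 hr compound exposure of NIH 3T3 cells seeded at 400 cells/well in 1536-well format; quantitative HTS.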
HEK cytotox – kills HEK 293 cells. Potency, µM (top dose mostly 115 µM), inactives show at the top dose activity change, negative = cytotoxicity, hits mostly inhibitors. AID 1345083. HEK 293 viability, ATP luminescence (CellTiter-Glo), 48-72 h. hit rate 6.6% among 94,000; further: on the % scale 0 is the no-effect control and ±100 the full control effect; nearly all actives have a fitted effect of over 60% in size
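ATP-coupled CellTiter-Glo luminescence served as viability read-out, recorded 10 min after reagent addition at room temperature. HEK 293 cells, 250 cells/well, had been incubated with pintool-transferred compound for 48 or 72 hr at 37 degree Celsius.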
GPT2 inh – blocks human glutamate pyruvate transaminase 2 | Q8TD30 | hit rate 0.25% among 100,000 | Potency, µM (titrated, usually from 57.7 µM), for inactives: at the highest dose activity change, negative = inhibition, usual class: inhibitors | Recombinant GPT2, coupled pyruvate oxidase/HRP Amplex Red fluorescence; further: on the % scale 0 is the no-effect control and ±100 the full control effect; nearly all actives have a fitted effect of over 60% in size
Target sequence (Q8TD30 whole entry, looked up): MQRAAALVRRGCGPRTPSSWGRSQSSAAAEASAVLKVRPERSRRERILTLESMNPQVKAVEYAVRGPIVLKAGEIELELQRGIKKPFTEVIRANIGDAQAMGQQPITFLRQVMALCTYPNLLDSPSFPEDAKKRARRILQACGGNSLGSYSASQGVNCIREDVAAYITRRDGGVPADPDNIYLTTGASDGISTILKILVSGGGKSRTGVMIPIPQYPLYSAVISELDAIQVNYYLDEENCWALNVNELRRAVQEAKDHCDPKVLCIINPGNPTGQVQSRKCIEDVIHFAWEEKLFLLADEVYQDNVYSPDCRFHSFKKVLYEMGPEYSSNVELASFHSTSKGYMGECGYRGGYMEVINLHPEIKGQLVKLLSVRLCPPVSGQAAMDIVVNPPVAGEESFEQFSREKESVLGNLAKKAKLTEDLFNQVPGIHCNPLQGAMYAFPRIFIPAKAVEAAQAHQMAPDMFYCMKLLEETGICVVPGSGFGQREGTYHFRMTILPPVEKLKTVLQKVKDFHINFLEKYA
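Recombinant GPT2 (10ng/uL) with 250uM a-KG and 2mM L-alanine, 30 min at room temperature, in HEPES pH 7.5 buffer. Pyruvate detected by pyruvate oxidase/HRP/Amplex Red fluorescence after 30 min in the dark; AOA (50uM) as positive control.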
FLuc inh-1 – inhibitors of firefly (Photinus pyralis) luciferase; P08659; purified P. pyralis luciferase, luminescence, biochemical; Potency, µM (doses to about 115 µM), hits mostly inhibitors; hit rate 2.5% among 76,000; AID 1347043; further: on the % scale 0 is the no-effect control and ±100 the full control effect; nearly all actives have a fitted effect of over 65% in size
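FLuc 10nM, D-luciferin 10uM, ATP 10uM, Mg acetate 10mM, Tris acetate pH 7.5, Tween/BSA; cpd qHTS; enzyme added last; CCD luminescence.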
NPR1 antag – blocks ANP-stimulated signaling of human Npr1 receptor; HEK293 hNpr1 GloSensor cGMP, ANP-stimulated luminescence; Potency, µM (top dose mostly 46.3 µM), for the others: top-dose activity change, negative = inhibition, hits mostly inhibitors; hit rate 1.6% among 76,000; calls by dose curve; further: on the % scale 0 is the no-effect control and ±100 the full control effect; nearly all actives have a fitted effect of over 60% in size
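HEK293 cells stably expressing human Npr1 and cGMP GloSensor pGS-40F, loaded 2 h with 2% GloSensor reagent, given compound 30 min at room temperature. Luminescence read before and 20 min after 0.1 nM hNppA.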
FLuc SDR -ATP – stabilizes firefly luciferase without ATP; shares compounds with FLuc inh-1; Purified FLuc-C-HiBiT, Nano-Glo HiBiT luminescence, no ATP; Potency, µM (doses to about 32.7 µM), for the others: at the top dose activation (signal gain), usual class: activators; hit rate 7.8% among 1,300; AID 1963318; further: nearly all actives have a fitted effect of over 55% in size
FLuc SDR ATP – binders stabilizing firefly luciferase, plus ATP | shares compounds with FLuc inh-1 | purified FLuc-C-HiBiT + ATP, HiBiT complementation luminescence | Potency, µM (top dose mostly 32.7 µM), without a hit: at the highest dose activation (gain of signal), hits mostly activators | hit rate 8.7% among 1,300;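 further: signal reports ligand binding via conformational change of the enzyme rather than luciferase catalysis; % of control where 0% means no effect; nearly all actives have a fitted effect of over 55% in size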
FLuc inh-2 – firefly luciferase enzyme inhibition | shares compounds with FLuc inh-1 | hit rate 42% among 1,300 | purified FLuc-C-HiBiT enzyme, luciferin luminescence | Potency, µM (doses to about 32.7 µM), without a hit: at the highest dose activity change, negative = inhibition, usual class: inhibitors | AID 1963320; further: on the % scale 0 is the no-effect control and ±100 the full control effect; nearly all actives have a fitted effect of over 70% in size
Numbers without * were called inactive; i = inactive; ? = inconclusive; . = no result shown; [ ] = dose if it differs, or a comment. Unless noted, the call rests on the fitted dose curve; in most records, active means well fitted curve in the direction sought with a large enough effect; inconclusive means small, poorly fitted or top-dose-only effect, or another doubt; inactive means no such curve, though single readings can be large; an effect the other way counts as inactive or inconclusive. Potency means the concentration at half of the fitted maximal effect.

SMILES	NIH3T3 tox	HEK cytotox	GPT2 inh	FLuc inh-1	NPR1 antag	FLuc SDR -ATP	FLuc SDR ATP	FLuc inh-2
Cc1cc2cc(C(=O)N3CCN(c4ncccc4C#N)CC3)ccc2o1	-20.0%	-11.1%	-3.5%	i	2.2%	.	.	.
COc1ccc(C)cc1NC(=O)c1ccc2c(Cl)c3c(nc2c1)CCC3	.	.	.	.	.	22.5%	15.5%	?
Cc1ccccc1C(=O)N1CCCN(c2cc(-c3ccc(Cl)cc3)[nH]n2)CC1	?	?	-20.7%	i	?	.	.	.
CC(C)c1cc2c(c(O)c1O[C@@H]1O[C@H](CO)[C@@H](O)[C@H](O)[C@H]1O)CC1(O)CCC(O)C(C)(C)C1CC2 (stereo partly specified)	.	.	i	.	.	.	.	.
NC(=O)COc1ccccc1CN(Cc1ccsc1)CC1CCCO1 (stereo unspecified)	-9.1%	-22.9%	4.1%[11.5 µM]	i	-8.4%	.	.	.
COc1cccc(-c2ccc(CN3CCCC(NC(=O)Cc4cccc(Cl)c4)C3)cc2)c1 (stereo unspecified)	?	?	3.0%	.	.	.	.	.
CN(Cc1nccs1)c1ccc(-c2nc(-c3ccccc3F)no2)cn1	-5.5%	?	-3.1%	2.82µM*	?	14.9%	17.3%	?
Cc1ccc(-c2cc3c(=O)n(CCNC(=O)c4cccc(C#N)c4)ccn3n2)c(C)c1	35.5µM*	44.7µM*	i	2µM*	?	?	?	3.13µM*
CSc1ccc(/C=C/c2nc3ccccc3n2S(=O)(=O)c2ccc(F)c(C)c2)cc1	.	.	.	.	.	4.95µM*	?	0.7µM*
CN(C)c1ccc(-c2noc([C@@H]3CCCN3Cc3ccc(CO)o3)n2)cn1	3.1%[174 µM]	0.0%[172 µM]	i	?	0.6%[70.6 µM]	.	.	.
CC(=O)N1CCC(c2nc(-c3nnn4c3COC(c3ccc(Cl)cc3)C4)no2)CC1 (stereo unspecified)	-22.4%	-27.4%	-2.5%	i	-13.9%	.	.	.
CSCC(=O)N[C@H]1CCN2C(=O)c3cc(/C=C/c4ccccc4)ccc3NC(=O)[C@H]12	-25.7%[174 µM]	?	-16.0%[88.5 µM]	11.2µM*	2.4%[70.6 µM]	17.3%[49.3 µM]	10.2%[49.3 µM]	?
COc1cccc(Nc2ccc(CN3CCC(C)(NC(C)=O)C3)cc2)c1 (stereo unspecified)	89.1µM*	?	-17.6%[88.5 µM]	3.98µM*	?	9.8%[49.3 µM]	13.6%[49.3 µM]	?
Cc1ccc2c(n1)N(C)[C@H](CO)CCN(Cc1ccc(F)c(F)c1)C2	-25.9%[174 µM]	?	-16.9%[88.5 µM]	i	-2.6%[70.6 µM]	.	.	.
CC(=O)N1CCN(C(=O)C[C@@H]2CCNC[C@@H]2Cc2cc(-c3ccccc3)on2)CC1	0.1%[138 µM]	-6.0%[172 µM]	i	i	-20.1%[70.6 µM]	.	.	.
COc1ccc(-c2ccc3c(c2)C(=O)N2CC[C@H](NC(=O)c4cccc(F)c4)[C@H]2C(=O)N3)cc1	?	?	1.8%	11.2µM*	-2.9%	16.6%	11.3%	?
Clc1cccc(-n2ncc3c(N4CCC(Cc5ccccc5)CC4)ncnc32)c1	.	.	.	.	.	10.4%	7.4%	-3.6%
CC1=C[C@@H](CNS(=O)(=O)c2cccc(C#N)c2)[C@H](C(C)C)C[C@H]1CC(=O)NCc1cccnc1	-6.2%	-8.7%	?	i	-3.1%	.	.	.
COc1cc(-c2noc(-c3nc(-c4ccccc4)no3)n2)cc(OC)c1OC	i	-3.0%	i	i	-1.1%	.	.	.
CCNC(=O)N[C@H]1CO[C@H]2[C@@H]1OC[C@@H]2Nc1nccc(-c2ccc(OC)cc2)n1	?	?	i	i	0.6%[70.6 µM]	.	.	.
Cc1cccc(OCCc2noc(C3CN(C(=O)c4ccsc4)C3)n2)c1	?	?	2.0%	i	-13.8%	.	.	.

High-throughput results deposited in PubChem by National Center for Advancing Translational Sciences (NCATS).
